Source: PubChem
Compounds with a hit are over-represented: about 7.4% of the library has one in this group of screens.
FLuc counter: counter-screen for miR-21 project: firefly luciferase inhibitors or activators; Potency, µM (top dose mostly 57.5 µM), hits mostly inhibitors; P08659; purified FLuc, Km substrates, luminescence inhibition; actives 6.9% (n = 360,000); further: nearly all actives have a fitted effect of over 55% in size
Target sequence (P08659 whole entry, looked up): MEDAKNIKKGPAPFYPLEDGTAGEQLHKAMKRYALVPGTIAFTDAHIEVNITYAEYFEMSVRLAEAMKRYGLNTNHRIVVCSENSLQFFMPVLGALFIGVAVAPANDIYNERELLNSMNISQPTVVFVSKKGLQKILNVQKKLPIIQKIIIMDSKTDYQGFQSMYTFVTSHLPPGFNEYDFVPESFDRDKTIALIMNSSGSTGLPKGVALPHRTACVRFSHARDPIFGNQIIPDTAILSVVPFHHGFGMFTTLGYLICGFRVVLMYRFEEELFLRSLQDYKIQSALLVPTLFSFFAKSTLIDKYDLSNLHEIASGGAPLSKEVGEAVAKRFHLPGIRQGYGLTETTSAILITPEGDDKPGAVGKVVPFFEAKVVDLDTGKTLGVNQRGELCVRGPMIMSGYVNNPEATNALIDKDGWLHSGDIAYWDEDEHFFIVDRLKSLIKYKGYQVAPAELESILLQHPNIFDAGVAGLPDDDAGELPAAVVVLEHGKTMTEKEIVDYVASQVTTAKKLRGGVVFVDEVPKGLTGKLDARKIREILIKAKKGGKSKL
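Purified P. pyralis luciferase, 10 nM final, with Km-level 10 uM D-luciferin and 10 uM ATP in 50 mM Tris acetate pH 7.5, 10 mM Mg acetate, 0.01% Tween-20, 0.05% BSA; 6-point qHTS titration about 60 µM downward; luminescence read.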
NPC1 promoter act: NPC1 promoter activation. Huh7 NPC1 promoter luciferase reporter, 24 h. Potency, µM (series often up to 9.22 µM), most hits filed as activators. actives 2.4% (n = 320,000). AID 485313; further: nearly all actives have a fitted effect of over 60% in size
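Cells: Huh7 expressing luciferase under the NPC1 promoter, 1500/well. Seeded 2 h, compound added, incubated 24 h at 37 °C. Luciferase reagent, 10 min ambient, then luminescence.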
SMN2 splice up: enhancers of SMN2 splice variant expression; HEK293 SMN2-luciferase splicing reporter, luminescence, 30-36 h; Potency, µM (highest dose often 46.1 µM), hits mostly activators; actives 2.8% (n = 210,000); further: nearly all actives have a fitted effect of over 55% in size
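HEK293 cells carry an SMN2 minigene-luciferase reporter in which exon 7 inclusion puts luciferase in frame. Cells were seeded at 2000 cells/well, attached for 10-12 hours, then exposed to compounds for 30-36 hours at 37C before ONE-Glo luminescence.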
ELG1 genotoxic: genotoxicity induction in ELG1-luciferase HEK293T cells | HEK293T ELG1-luciferase reporter, luminescence, 16 h | Potency, µM (titrated, usually from 46 µM), hits mostly activators | actives 1.3% (n = 330,000) | AID 504466; further: nearly all actives have a fitted effect of over 60% in size
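Step 1: seed 2,000 HEK293T ELG1-luciferase cells per well. Step 2: add compound or DMSO, incubate 16 hr at 37 °C. Step 3: ONE-Glo, 30 min at room temperature, read luminescence.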
Rab9 promoter act: Rab9 promoter activation; Potency, µM (highest dose often 9.22 µM), actives largely listed as activators; Huh7 Rab9 promoter-luciferase reporter, luminescence, 24 h; actives 2.8% (n = 320,000); further: nearly all actives have a fitted effect of over 60% in size
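Luminescence from Amplite-detected luciferase (10 minutes, ambient) reports Rab9 promoter activation. Before that, stable Rab9-luciferase Huh7 cells (1500/well, reduced-serum OP-MEM I plus 10% FBS) were exposed to compound for 24 hours at 37C.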
KinaseGlo FLuc: Kinase-Glo luciferase inhibition (counter-screen) | AID 1379 | Potency, µM (doses to about 38.3 µM), actives largely listed as inhibitors | actives 0.28% (n = 200,000) | Kinase-Glo luciferase, ATP luminescence, 8 min; further: nearly all actives have a fitted effect of over 60% in size
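Inhibition of Kinase-Glo luciferase light generation was assessed at 10 uM ATP in pH 7.2 imidazole buffer, with luminescence measured after eight minutes at ambient temperature.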
Hits are given with their value; [ ] = another dose, or the depositor's remark. The call rests on the fitted dose curve; in most records, active means well fitted curve in the direction sought with a large enough effect; inconclusive means small, poorly fitted or top-dose-only effect, or another doubt; inactive means no such curve, though single readings can be large; an effect the other way counts as inactive or inconclusive.

Screening COc1ccc(Oc2cc(C)c3ccccc3n2)cc1 returned FLuc counter inconclusive, NPC1 promoter act inactive, SMN2 splice up inactive, ELG1 genotoxic inactive, Rab9 promoter act inactive and KinaseGlo FLuc inactive.
COc1ccc(/C=C/C(=O)Nc2cccc(S(=O)(=O)NC3=NCCCCC3)c2)c(OC)c1 was read as FLuc counter 6.01µM, NPC1 promoter act inactive, ELG1 genotoxic inactive and Rab9 promoter act inactive.
Screening Cc1ccc(C(=O)N2CCc3cc(CNC(=O)CSc4ccccc4)ccc32)cc1 returned FLuc counter 24µM.
O=C(O)CN1C(=O)/C(=C/C=C/c2ccccc2)SC1=S was read as FLuc counter 2.7µM, NPC1 promoter act inconclusive, SMN2 splice up inactive, ELG1 genotoxic inactive, Rab9 promoter act inactive and KinaseGlo FLuc inactive.
For COc1cccc(C(=O)/C=C/Nc2ccc(S(=O)(=O)Nc3nc(C)cc(C)n3)cc2)c1 the results were FLuc counter inconclusive, NPC1 promoter act inactive, SMN2 splice up inactive, ELG1 genotoxic inactive, Rab9 promoter act inactive and KinaseGlo FLuc inactive.
COc1cccc(CNc2ccc3c(c2)nc(C)n3C)c1OC was read as FLuc counter 23.9µM, NPC1 promoter act inconclusive, ELG1 genotoxic inconclusive and Rab9 promoter act inconclusive.
`Nc1ccn([C@H]2O[C@H](CO)[C@@H]3[O][Sn]([c]4ccccc4)([c]4ccccc4)[O][C@H]32)c(=O)n1` gave SMN2 splice up inactive[9.22 µM] and KinaseGlo FLuc inactive[7.66 µM].
CCOc1ccccc1NC(=O)Cn1c(=O)n(Cc2ccccc2)c(=O)c2c(C)c(C)sc21 was read as FLuc counter inactive and SMN2 splice up inactive.
For Cc1nnc(C)n1/N=C/c1ccc2c(c1)OCCO2 the results were FLuc counter inactive, NPC1 promoter act inactive, SMN2 splice up inactive, ELG1 genotoxic inconclusive, Rab9 promoter act inactive and KinaseGlo FLuc inactive.
CSc1nc(N)n2nc(C(C)(C)C)cc2n1 was read as FLuc counter 17µM, NPC1 promoter act inactive, ELG1 genotoxic inactive and Rab9 promoter act inactive.
`Cc1cc(C(=O)CSc2cccc[n+]2[O-])c(C)n1-c1ccc(OC(F)F)cc1` gave FLuc counter 15µM, NPC1 promoter act inconclusive, ELG1 genotoxic inactive and Rab9 promoter act inconclusive.
`O=C(NC1=NCCS1)c1cccs1` gave FLuc counter inactive, NPC1 promoter act inactive, SMN2 splice up 28µM, ELG1 genotoxic inactive, Rab9 promoter act inactive and KinaseGlo FLuc inactive.
CC1=C(C(=O)Nc2cccnc2)C(c2ccccc2)n2nc(SCc3ccccc3F)nc2N1 (stereo not given) was read as FLuc counter inactive and SMN2 splice up inactive.
For Cc1ccc(Nc2nnc(-c3ccc(C)c(S(=O)(=O)N4CCOCC4)c3)c3ccccc23)cc1 the results were FLuc counter inconclusive and SMN2 splice up inactive.
Screening CCCOc1ccccc1C1Oc2nc(SC)nnc2-c2ccccc2N1C(C)=O (stereo not given) returned FLuc counter inactive and SMN2 splice up inactive.
CCOc1ccc(NC(=O)CC2C(=O)N(c3ccc(F)cc3)C(=O)N2Cc2ccc(OC)c(OC)c2)cc1 (stereo not given) was read as FLuc counter inactive and SMN2 splice up inactive.
O=C(COC(=O)c1cccnc1Cl)c1cccc(Cl)c1 was read as FLuc counter 13µM, NPC1 promoter act inactive, SMN2 splice up inactive, ELG1 genotoxic inactive, Rab9 promoter act inactive and KinaseGlo FLuc inactive.
For CS(=O)(=O)Nc1ccccc1C(=O)Nc1ccc2c(c1)OCCO2 the results were FLuc counter 12µM, NPC1 promoter act inactive, SMN2 splice up inactive, ELG1 genotoxic inconclusive, Rab9 promoter act inactive and KinaseGlo FLuc inactive.
For Cc1cccc(NC(=O)CN2C(=O)C3(SCC(=O)N3c3ccccc3)c3ccccc32)c1 (stereo not given) the results were FLuc counter inactive.
`CCOCCCNC(=O)c1ccc2c(c1)NC(=O)C(CS(=O)(=O)Cc1ccc(F)cc1Cl)N2` (stereo not given) gave FLuc counter inactive.
For COc1cc(/C=N/Nc2ccc(C(=O)O)cc2)ccc1O the results were FLuc counter 1.9µM, NPC1 promoter act inconclusive, SMN2 splice up inconclusive, ELG1 genotoxic inconclusive, Rab9 promoter act inconclusive and KinaseGlo FLuc inactive.
Screening COc1ccc(C)cc1S(=O)(=O)Nc1cccc(-c2ccc(N3CCCCCC3)nn2)c1 returned FLuc counter 9.5µM, NPC1 promoter act inactive, ELG1 genotoxic inactive and Rab9 promoter act inactive.
For Cc1ccc(-c2cc(-c3n[nH]c(=S)o3)c3ccccc3n2)cc1 the results were FLuc counter 19µM, NPC1 promoter act inactive, SMN2 splice up inactive, ELG1 genotoxic inactive, Rab9 promoter act inactive and KinaseGlo FLuc inactive.
Screening O=C(c1cc(COc2cccc(C(F)(F)F)c2)on1)N1CCC(c2ccccc2)CC1 returned FLuc counter inactive, NPC1 promoter act inactive, ELG1 genotoxic inactive and Rab9 promoter act inactive.
For Cc1c(C(=O)NCc2cccs2)oc2ccc(S(=O)(=O)N3CCOCC3)cc12 the results were FLuc counter inactive, NPC1 promoter act inactive, SMN2 splice up inconclusive, ELG1 genotoxic inactive, Rab9 promoter act inactive and KinaseGlo FLuc inactive.
COC(=O)c1cn[nH]c1NC(=S)Nc1ccccc1C was read as FLuc counter 7.6µM, NPC1 promoter act inconclusive, SMN2 splice up inactive, ELG1 genotoxic inconclusive, Rab9 promoter act 3.5µM and KinaseGlo FLuc inactive.
Cc1ccc(NC(=O)OCc2cccs2)cc1 was read as FLuc counter 5.4µM, NPC1 promoter act 1.6µM, ELG1 genotoxic 2.9µM and Rab9 promoter act 1.1µM.
`O=C(NC1CCCCC1)c1cc2cc(Br)ccc2o1` gave FLuc counter 4.78µM, NPC1 promoter act 3.16µM, ELG1 genotoxic inconclusive and Rab9 promoter act inconclusive.
Screening COc1ccc(NC(=O)CCSc2ccc(F)cc2)cc1 returned FLuc counter 15µM, NPC1 promoter act inconclusive, ELG1 genotoxic inconclusive and Rab9 promoter act 3.5µM.
`N#CCCN(C(=O)CSc1ncccn1)c1ccc2c(c1)OCCO2` gave FLuc counter inactive, NPC1 promoter act inactive, ELG1 genotoxic inactive and Rab9 promoter act inactive.
Screening Cc1ccc(NC(=S)NCCc2ccccc2)nc1 returned FLuc counter 16.9µM, NPC1 promoter act inactive, SMN2 splice up 25.1µM, ELG1 genotoxic inconclusive, Rab9 promoter act inconclusive and KinaseGlo FLuc inactive.
`CC(C)Cc1cc(C(=O)Nc2sc3c(c2C#N)CCC3)no1` gave FLuc counter inconclusive, NPC1 promoter act inactive, SMN2 splice up inactive, ELG1 genotoxic inactive, Rab9 promoter act inactive and KinaseGlo FLuc inactive.
